Cycloheximide cs = counter-screen hit for Shiga toxin inhibitors, cycloheximide; cell reporter, cycloheximide protein synthesis inhibition counterscreen; max response, %; 300,000 compounds, 12% hits; AID 2314; in the data active = max response mostly above about 13%, no sharp cut-off; inactive = mostly below about 14%; note: read at 38.3 µM for the half of the compounds with a filed dose; 0% is about no effect
LmPK inhibitor = inhibitors of Leishmania mexicana pyruvate kinase | 290,000 compounds, 0.37% hits | Potency, µM (doses to about 57.5 µM), for inactives: at the top dose activity change, negative = inhibition, most hits filed as inhibitors | purified LmPK, Kinase-Glo ATP luminescence, 1 h; note: potency is the fitted concentration of half-maximal effect; % is set by controls: 0 for no effect and ±100 for the full control effect
Target sequence (Q27686 whole entry, looked up): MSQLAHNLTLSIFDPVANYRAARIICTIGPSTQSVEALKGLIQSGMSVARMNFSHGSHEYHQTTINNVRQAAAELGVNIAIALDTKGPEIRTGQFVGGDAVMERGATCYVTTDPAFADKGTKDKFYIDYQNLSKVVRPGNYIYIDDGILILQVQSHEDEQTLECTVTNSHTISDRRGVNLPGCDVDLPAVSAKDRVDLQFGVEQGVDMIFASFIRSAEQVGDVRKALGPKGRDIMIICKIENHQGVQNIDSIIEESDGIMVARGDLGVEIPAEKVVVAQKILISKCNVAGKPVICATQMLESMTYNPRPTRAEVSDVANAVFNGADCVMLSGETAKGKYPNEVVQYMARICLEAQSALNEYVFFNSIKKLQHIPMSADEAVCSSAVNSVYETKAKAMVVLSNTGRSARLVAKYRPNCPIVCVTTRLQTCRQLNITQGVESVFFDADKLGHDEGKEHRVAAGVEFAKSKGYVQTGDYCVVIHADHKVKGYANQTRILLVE
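Pyruvate kinase activity monitored as ATP production (luciferase luminescence). Conditions: 0.1 nM enzyme, 0.5 mM PEP, 0.1 mM ADP, 1 h, RT; normalized against uninhibited and no-enzyme wells.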
Shiga toxin inh = blocks Shiga toxin action in Vero cells. Vero cells, Shiga toxin protein synthesis inhibition reporter. inhibition, % at 38.7 µM. 290,000 compounds, 9.2% hits. AID 2315; in the data active = inhibition mostly above about 28%, no sharp cut-off; inactive = mostly below about 43%; note: 0% is about no effect
Pf growth 48h = inhibits P. falciparum growth in the first generation, 48 h; 310,000 compounds, 5.9% hits; P. falciparum luciferase growth in erythrocytes, 48 h; Potency, µM (doses to about 28.7 µM), for the others: at the highest dose activity change, negative = inhibition, hits mostly inhibitors; note: potency is the fitted concentration of half-maximal effect; % is set by controls: 0 for no effect and ±100 for the full control effect
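Luminescence readout; reporter = integrated firefly luciferase in P. falciparum. RBC culture at 2% hematocrit, 0.1% parasitemia final, 37 C/5% CO2; decreased signal taken as growth inhibition.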
Pf growth 96h = inhibits malaria parasite growth, 96 h; AID 504834; P. falciparum luciferase reporter growth, 96 h; Potency, µM (series often up to 28.7 µM), without a hit: at the highest dose activity change, negative = inhibition, actives largely listed as inhibitors; 320,000 compounds, 6.9% hits; note: potency is the fitted concentration of half-maximal effect; % is set by controls: 0 for no effect and ±100 for the full control effect
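Compounds incubated with erythrocytes infected by luciferase-expressing P. falciparum (2% hematocrit, 0.05% parasitemia final) for 96 hours, 37 C in 5% CO2. Growth inhibition scored as decreased luciferase luminescence.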
Active calls of the source: *; ? = inconclusive; / = not tested or not shown; + = active, no number; [ ] = another dose, or the depositor's remark. A selection: hits, their analogues and other compounds. The true share with any hit is near 22%. Unless noted, calls come from the whole dose curve; as a rule, active = well fitted inhibition curve with a large enough effect; inconclusive = small, poorly fitted or top-dose-only effect, or another doubt; inactive = no such curve, though single readings can be large or run the other way.

SMILES	Cycloheximide cs	LmPK inhibitor	Shiga toxin inh	Pf growth 48h	Pf growth 96h
COc1ccc(S(=O)(=O)Nc2ccc(-n3cnnn3)cc2)cc1[N+](=O)[O-]	/	/	/	-14%	?
Cc1cc(OCC(=O)N2CCN(c3ccccn3)CC2)cc(C)c1Br	21	1%	-1	5%	-23%
O=C(CSc1ccccc1)Nc1nc2ccccc2[nH]1	28*	-1%	84*	123%	125%
Cc1noc(NS(=O)(=O)c2ccc(N/C=C/C(=O)c3ccc(F)cc3)cc2)c1C	33*	2%	69*	91%	-26%
CCOC(=O)N1CCN(C(=O)/C(=C/c2ccc(F)cc2)NC(=O)c2ccccc2)CC1	10	-2%	4	-24%	3.3µM*
CSCCC(NS(=O)(=O)c1cccc(C(F)(F)F)c1)C(=O)Nc1ccccc1N1CCCC1 (centres undefined)	/	/	/	?	15µM*
CC(C)n1nc(C(=O)Nc2cccc(S(=O)(=O)N3CCOCC3)c2)c2ccccc2c1=O	/	/	/	?	10µM*
COc1cccc(/C=N\NC(=O)Cn2nnc3ccccc32)c1O	27*	1%	76*	-18%	27%
O=C1COc2ccc(C(=O)COC(=O)c3cc(S(=O)(=O)NCc4ccccc4)ccc3O)cc2N1	3	3%	10	-1%	?
Cc1ccccc1OCCn1cc(/C(N)=N/O)c2ccccc21	7	3%	2	/	9.3µM*
CCOC(=O)/C=C/c1cnn(-c2ccccc2)c1	89*	-7%	169*	294%	231%
Cc1ccc(-n2ncc3c2CC(C)(C)CC3NC(=O)CCc2cccnc2)cc1 (centres undefined)	17	0%	-7	-11%	12µM*
c1ccc(COc2ccc(-c3sc(Nc4ccccc4)n[n+]3-c3ccccc3)cc2)cc1	20*	3%	35*	?	?
CCCCCCc1ccc(N2C[C@H](Cc3ccccc3)[C@@H](CC(=O)Nc3ccccc3)C2=O)cc1	17*	-1%	44*	?	?
Cc1ccc(N2CCN(S(=O)(=O)c3nnc(NC(=O)c4ccccc4)s3)CC2)cc1	-1	-1%	1	34%	-16%
O=S(=O)(c1ccc(N2CCC(c3ccc(Cl)cc3)=N2)cc1)N(CCO)CCO	3	3%	4	/	-61%
CC1(C)CC(=O)C=C(N2CCN(C3=CC(=O)CC(C)(C)C3)CC2)C1	-1	-1%	44	40%	/
O=C1CCC(C(=O)N2CCSCC2)CN1CCc1cccc(F)c1 (centres undefined)	15*	5%	16	6%	7%
N#Cc1c(-c2ccccc2)ccnc1N1CCOCC1	12	-1%	30	-17%	4%
Cn1cccc1-c1nc2ccccc2[nH]1	31*	-13%	88*	138%	187%
CC(C)(C)c1cc(CCC(=O)NN)cc(C(C)(C)C)c1O	12	2%	-19	?	0%
CCOC(=O)C1CCN(C(=O)c2cc(OCC)c(OCC)c(OCC)c2)CC1	-5	-15%	4	0%	-11%
CN(c1ccccc1C(=O)O)S(=O)(=O)c1ccc2c3c(cccc13)C(=O)N2	-1	6%	-3	8%	12µM*
Cc1nc(C)c(C(=O)NNS(=O)(=O)c2ccc3ccccc3c2)s1	-1	2%	-12	8%	28%
Cc1ccc(N=C2NC(=O)c3cc([N+](=O)[O-])ccc32)cc1	5	0%	26	-5%	4.1µM*
SMILES	Cycloheximide cs	LmPK inhibitor	Shiga toxin inh	Pf growth 48h	Pf growth 96h
CCOC(=O)C1(CCCc2ccccc2)CCN(C(=O)COC)CC1	-3	-2%	10	-8%	-13%
O=C(NCC1CCCO1)C(c1ccccn1)N(Cc1ccccc1Cl)C(=O)CN1C(=O)c2ccccc2S1(=O)=O (centres undefined)	3	-2%	0	4%	10%
Cc1cc(C(=O)N/N=C/c2ccc(-c3cccc(Cl)c3Cl)o2)n[nH]1	-3	2%	-7	-26%	196%
CCOC(=O)C(=CNc1ccc(NC2=NCC(C)S2)cc1)C(=O)OCC (centres undefined)	-5	-4%	-7	9.3µM*	0%
O=C1/C(=N\S(=O)(=O)c2cccs2)C([n+]2ccc(CCCc3ccccc3)cc2)=C([O-])c2ccccc21	8	2%	5	0.37µM*	1µM*
O=C(CCNc1n[nH]c(=O)[nH]c1=O)N/N=C\c1cccc(OCc2ccccc2)c1	-1	1%	2	?	?
O=C(c1cccs1)[C@@H]1[C@@H]2C(=O)N(Cc3ccc4c(c3)OCO4)C(=O)[C@@H]2C2c3ccccc3C=CN21 (some centres undefined)	-3	4%	-30	?	10µM*
CCOc1ccc(C(c2c(NC(=O)c3ccco3)sc(C)c2C)N2CCOCC2)cc1 (centres undefined)	/	/	/	5.2µM*	13µM*
CCOC(=O)C1=NN(C(=O)c2ccccc2)C(O)(c2ccc(C)cc2)C1 (centres undefined)	45*	0%	89*	5%	-1%
CCc1c(C(=O)c2ccc(Cl)cc2)oc2c(C)c3oc(=O)cc(C)c3cc12	-3	-2%	2	5%	4%
COc1ccccc1N1CCN(CCCNC(=O)Nc2ccccc2)CC1	3	8%	14	12µM*	?
CCN(CC)c1ccc(/C=N/NC(=O)Cc2nnc(NC(=O)Nc3ccccc3)s2)cc1	2	-1%	-9	1%	78%
Nc1nc(F)cc(NCc2ccccc2)n1	13	-1%	32	11%	197%
Cc1noc(/C=C/c2ccco2)c1S(=O)(=O)N1CCC(C(=O)NCc2ccco2)CC1	0	3%	-7	13µM*	/
COC(=O)c1ccc(COC(=O)CNC(=O)c2cccs2)cc1	-1	-3%	-6	14%	8%
O=C(Nc1cccc(Cl)c1)c1cnn2cccnc12	38*	-3%	+	317%	/
Cc1ccc(COC(=O)CN2C(=O)NC3(CCCCC3C)C2=O)cc1 (centres undefined)	/	/	/	-31%	?
CC1CCN(S(=O)(=O)c2ccc3ncn(CC(=O)N4CCN(C)CC4)c(=O)c3c2)CC1	-6	0%	-26	-6%	15%
O=C(NCCN1CCCC1)c1cccc(Cl)c1	-2	-3%	-6	8%	38%
CS(=O)(=O)Cc1cccc(C(=O)NC2CCSc3ccccc32)c1 (centres undefined)	10	4%	17	6%	75%
CN(C)C(=O)c1ccc(NC(=O)COC(=O)C2CCN(S(=O)(=O)c3ccc4c(c3)OCCO4)CC2)cc1	/	/	/	-29%	21%
O=C(Nc1ccccc1)N1CCC(O)(c2cccc(C(F)(F)F)c2)CC1	-1	7%	-2	-20%	?
CC(NS(=O)(=O)c1ccc(Br)s1)c1ccccc1 (centres undefined)	1	1%	-4	13%	2%
Cc1ccc(CSCC(=O)N(C)CC(=O)Nc2c(Cl)cccc2Cl)cc1	/	/	/	10µM*	?
O=C(NNC(=O)c1cc([N+](=O)[O-])ccc1Cl)c1cccs1	-3	1%	27	-2%	18%
Cc1ccc(/C=C2/NC(=O)N(Cc3ccccc3F)C2=O)s1	12	-2%	13	25%	?
CCCOC(=O)c1ccc(NC(=O)c2ccoc2C)cc1	41*	?	88*	180%	-6%
CCCC(C)C(=O)Nc1nc(C)c(-c2csc(Nc3cc(OC)ccc3OC)n2)s1 (centres undefined)	-4	2%	-4	6.6µM*	9.3µM*

High-throughput results (PubChem)
